Screens as filed in PubChem.
Hits are enriched below; roughly 1.1% of the tested compounds scored in any of these assays.
TRPV1 agonist = human TRPV1 agonism; activation, % at 8.33 µM; TRPV1-expressing cells, Fluo-8 calcium influx, agonist mode; 0.19% of 320,000 active; in the data active means activation above about 80%; inconclusive means between about 30% and that limit
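Fluo-8 calcium influx in TRPV1-expressing cells, kinetic read (ex 480/em 520 nm). Compound added and read 3 min for agonist activity, followed by capsaicin at EC20 final and 2 min further read for enhancement.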
gsp ag = gsp mutant agonism | gsp mutant cells, cAMP HTRF, 30 min | 0.13% of 340,000 active | Potency, µM (top dose mostly 76.9 µM), hits mostly activators | AID 624287; active means well fitted activation curve with a large enough effect; inconclusive means small, poorly fitted or top-dose-only effect, or another doubt; inactive means no such curve, though single readings can be large or run the other way; cell line not stated here;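 further: phosphodiesterase inhibitor Ro 20-1724 added with compounds to block cAMP breakdown; nearly all actives have a fitted effect of over 60% in size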
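Cells in DMEM/10% FBS with G418 were pretreated with compounds in DMSO plus […] (300 uM stock) for 30 min at 37C. cAMP was measured by HTRF (cAMP-d2 plus anti-cAMP antibody-K) after 30 min at room temperature.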
TRPV1 PAM = human TRPV1 potentiation. 0.02% of 320,000 active. AID 540277. Q8NER1. TRPV1-expressing cells, Fluo-8 calcium influx, capsaicin EC20 potentiation. potentiation, % at 8.33 µM; in the data active means potentiation above about 80%; inconclusive means between about 30% and that limit
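Cells expressing TRPV1 were dye-loaded with Fluo-8 and read kinetically: 10 s baseline, 3 min after compound (agonist portion), then 2 min after EC20 capsaicin (allosteric enhancer portion). Calcium-bound dye fluorescence at 480/520 nm.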
RXFP1 antag = antagonists of human relaxin receptor RXFP1; activity change, negative = inhibition, % at 57.5 µM; HEK293-RXFP1, relaxin-stimulated cAMP HTRF, 30 min; hits give low values; 0.59% of 350,000 active; AID 1259400;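 active means activity change of -60% or lower, but not beyond a set lower limit; inconclusive means change between -60% and -40%, or beyond the set limit; inactive means change above -40%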
Target sequence (Q9HBX9 whole entry, looked up): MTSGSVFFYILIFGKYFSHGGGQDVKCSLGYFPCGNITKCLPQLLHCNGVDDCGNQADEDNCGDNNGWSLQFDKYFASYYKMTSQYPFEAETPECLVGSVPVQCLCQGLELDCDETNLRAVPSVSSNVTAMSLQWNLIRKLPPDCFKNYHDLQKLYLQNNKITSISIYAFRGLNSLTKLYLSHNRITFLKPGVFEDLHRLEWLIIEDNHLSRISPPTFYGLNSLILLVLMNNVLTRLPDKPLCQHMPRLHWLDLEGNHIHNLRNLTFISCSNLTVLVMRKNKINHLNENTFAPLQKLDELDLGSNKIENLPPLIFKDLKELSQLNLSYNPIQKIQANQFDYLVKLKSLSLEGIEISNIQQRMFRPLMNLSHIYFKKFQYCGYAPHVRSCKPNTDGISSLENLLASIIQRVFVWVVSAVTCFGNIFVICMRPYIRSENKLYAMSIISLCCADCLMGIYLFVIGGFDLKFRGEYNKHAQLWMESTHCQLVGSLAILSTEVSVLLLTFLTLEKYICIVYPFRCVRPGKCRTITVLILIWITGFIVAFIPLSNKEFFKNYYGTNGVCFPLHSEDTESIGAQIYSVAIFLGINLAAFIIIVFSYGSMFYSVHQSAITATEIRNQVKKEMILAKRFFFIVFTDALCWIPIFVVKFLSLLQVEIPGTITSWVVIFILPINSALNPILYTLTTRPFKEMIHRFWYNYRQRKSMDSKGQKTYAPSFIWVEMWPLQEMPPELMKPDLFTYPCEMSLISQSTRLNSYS
gsp antag = gsp mutant antagonism. gsp-mutant cells, cAMP HTRF, 30 min. Potency, µM (series often up to 76.9 µM), usual class: inhibitors. 0.4% of 340,000 active. AID 624288; calls by dose curve; cell line not stated here;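 further: intracellular cAMP measured with PDE inhibitor Ro 20-1724 present during compound exposure; nearly all actives have a fitted effect of over 65% in size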
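Measurement of cellular cAMP by homogeneous time-resolved fluorescence following a 30 min compound exposure at 37C. The PDE inhibitor […] was present throughout; the assay buffer was DPBS with 0.05% BSA and 0.005% Tween 20.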
RXFP1 agonist = agonists of human relaxin receptor RXFP1; Q9HBX9; HEK293T-RXFP1 cAMP TR-FRET, 30 min; response scale: percent of porcine relaxin response, buffer zero; Potency, µM (highest dose often 57.5 µM), actives largely listed as activators; 0.3% of 370,000 active; active means well fitted activation curve with a large enough effect; inconclusive means small, poorly fitted or top-dose-only effect; further: nearly all actives have a fitted effect of over 60% in size
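Agonist response is measured as cAMP accumulation in an RXFP1-transfected HEK293T line under PDE4 inhibition. Values are scaled between buffer-only and 29 nM porcine relaxin, and EC50s come from standard Hill equation fits.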
A number is an active result; [ ] = dose if it differs, or a comment.

How did Cc1cc(C)c(NC(=O)/C(=C/c2ccco2)c2ccccc2)c(C)c1 do in these assays?
TRPV1 agonist: inactive; gsp ag: inactive; TRPV1 PAM: inactive; RXFP1 antag: inactive; gsp antag: 39.8µM; RXFP1 agonist: inactive

How did Cc1cc(NC(=O)Cn2c(=O)oc3ccccc32)no1 do in these assays?
TRPV1 agonist: inactive; gsp ag: inactive; TRPV1 PAM: inactive; RXFP1 antag: inactive; gsp antag: inactive; RXFP1 agonist: inactive

What do the screens show for `O=C(Nc1ccc(S(=O)(=O)NCc2ccco2)cc1)c1ccncc1`?
TRPV1 agonist: inactive; gsp ag: inactive; TRPV1 PAM: inactive; RXFP1 antag: inactive; gsp antag: inactive; RXFP1 agonist: inactive

How did COc1ccc2cc1Oc1cc3c(cc1OC)CC[N+](C)(C)[C@H]3Cc1ccc(cc1)Oc1c(OC)c(OC)cc3c1[C@@H](C2)[N+](C)(C)CC3 do in these assays?
RXFP1 antag: inactive

How did O=C(O)C1CC(=O)N(Cc2ccc3c(c2)OCO3)C1 (stereo not given) do in these assays?
TRPV1 agonist: inactive; gsp ag: inactive; TRPV1 PAM: inactive; RXFP1 antag: inactive; gsp antag: inactive; RXFP1 agonist: inactive

How did c1ccc(CN2CCN(C(c3ccccc3)c3ccccc3)CC2)cc1 do in these assays?
TRPV1 agonist: inactive; gsp ag: inactive[15.4 µM]; TRPV1 PAM: inactive; RXFP1 antag: -103.9; gsp antag: inactive; RXFP1 agonist: inactive

How did O=C(N/N=C/c1ccc([N+](=O)[O-])o1)c1cc2ccccc2o1 do in these assays?
TRPV1 agonist: inactive; gsp ag: inactive; TRPV1 PAM: inactive; RXFP1 antag: inactive; gsp antag: inactive; RXFP1 agonist: inactive

How did CC(C)CN1C(=O)c2ccc(C(=O)Nc3ccccn3)cc2C1=O do in these assays?
TRPV1 agonist: inconclusive; gsp ag: inactive; TRPV1 PAM: inactive; RXFP1 antag: inactive; gsp antag: inactive; RXFP1 agonist: inactive

What do the screens show for `C#CC(C)(CC)OC(=O)c1ccccc1C(=O)O` (stereo not given)?
RXFP1 antag: inactive

Results for COc1cccc(NC(=O)c2oc3ccccc3c2NC(=O)c2ccc(C(F)(F)F)cc2)c1 ?
RXFP1 antag: inactive; RXFP1 agonist: inactive

What do the screens show for `Cc1ccc2nc(SCC(=O)Nc3ccccc3N3CCOCC3)c(C#N)cc2c1`?
TRPV1 agonist: inactive; gsp ag: 22µM; TRPV1 PAM: inactive; RXFP1 antag: inactive; gsp antag: inactive; RXFP1 agonist: inactive

Results for Cn1nccc1C(=O)NC1CCCc2c1cnn2-c1ccc(C(C)(C)C)cc1 (stereo not given) ?
TRPV1 agonist: 81.0; gsp ag: inactive[15.4 µM]; TRPV1 PAM: inactive; RXFP1 antag: inactive; gsp antag: inactive; RXFP1 agonist: inactive

Results for COc1ccccc1-c1noc(CSc2nnc(Cc3ccccc3)n2-c2ccc(C)c(C)c2)n1 ?
RXFP1 antag: -65; RXFP1 agonist: inactive

How did O=C(Nc1nc2ccccc2s1)c1ccc(OCC2CCCO2)cc1 (stereo not given) do in these assays?
TRPV1 agonist: inactive; gsp ag: inactive; TRPV1 PAM: inactive; RXFP1 antag: inactive; gsp antag: 32µM; RXFP1 agonist: inactive

How did O=C(c1ccc2nc(-c3ccco3)c(-c3ccco3)nc2c1)N1CCN(c2ccccc2)CC1 do in these assays?
TRPV1 agonist: inactive; gsp ag: inactive; TRPV1 PAM: inactive; RXFP1 antag: inactive; gsp antag: inactive; RXFP1 agonist: inactive

What do the screens show for `CCCCc1nnc(SCc2cc(=O)c3cc(C(=O)OCC)ccc3[nH]2)n1C`?
RXFP1 antag: inactive; RXFP1 agonist: inactive

What do the screens show for `Cc1nn(-c2ccccn2)c2nc(-c3cccs3)cc(C(=O)NCc3ccco3)c12`?
TRPV1 agonist: 83; gsp ag: inconclusive; TRPV1 PAM: inactive; RXFP1 antag: inactive; gsp antag: inactive; RXFP1 agonist: inactive

What do the screens show for `Cc1[nH]n(-c2ccc([N+](=O)[O-])cc2)c(=O)c1C=NCCc1ccc(S(N)(=O)=O)cc1`?
TRPV1 agonist: inactive; gsp ag: inactive[15.4 µM]; TRPV1 PAM: inactive; RXFP1 antag: inactive; gsp antag: inactive; RXFP1 agonist: inactive

How did CC(=O)NCCOc1cccc2ccccc12 do in these assays?
TRPV1 agonist: inactive; gsp ag: inactive; TRPV1 PAM: inactive; RXFP1 antag: inactive; gsp antag: inactive; RXFP1 agonist: inactive

How did CC(C)(C)C(=O)Nc1ccc2nc(SCC(=O)N3CCCC3)sc2c1 do in these assays?
RXFP1 antag: inactive; RXFP1 agonist: inactive

How did O=C(c1cc(Cl)nc2ccccc12)N1CCN(S(=O)(=O)c2cccc(C(F)(F)F)c2)CC1 do in these assays?
TRPV1 agonist: inactive; gsp ag: inactive[15.4 µM]; TRPV1 PAM: inactive; RXFP1 antag: -77.2; gsp antag: inactive; RXFP1 agonist: inactive

What do the screens show for `Cc1ccc(CNC(=O)C(C)n2nc(C)n3c(cc4sccc43)c2=O)cc1` (stereo not given)?
RXFP1 antag: inactive; RXFP1 agonist: inconclusive

How did COc1ccc(-n2c(=S)[nH]c3cc(C(=O)Nc4ccccc4OC)ccc3c2=O)c(OC)c1 do in these assays?
TRPV1 agonist: inactive; gsp ag: inactive[15.4 µM]; TRPV1 PAM: inactive; RXFP1 antag: inactive; gsp antag: 28µM; RXFP1 agonist: inactive

What do the screens show for `Cc1nn(Cc2ccc(Cl)cc2)c(C)c1NC(=O)CCCn1nc(C)c([N+](=O)[O-])c1C`?
TRPV1 agonist: 93.3; gsp ag: inactive; TRPV1 PAM: inactive; gsp antag: inactive; RXFP1 agonist: inactive

Results for CCOc1ccc(CCNC(=O)CCc2nnc3ccc(N4CCOCC4)nn23)cc1OCC ?
TRPV1 agonist: inactive; gsp ag: inactive; TRPV1 PAM: inactive; RXFP1 antag: inactive; gsp antag: inactive; RXFP1 agonist: inactive

What do the screens show for `CCc1ccc(NC(=O)c2nc(S(=O)(=O)Cc3ccccc3)ncc2Cl)cc1`?
TRPV1 agonist: inactive; TRPV1 PAM: inactive; RXFP1 agonist: inactive

Results for Cc1cc(Br)c2c(c1)/C(=C/C(=O)c1cccs1)C(=O)N2 ?
TRPV1 agonist: inactive; gsp ag: inactive[15.4 µM]; TRPV1 PAM: inactive; gsp antag: inactive; RXFP1 agonist: inactive

How did CC(=O)c1cccc(NC(=O)COc2cc3oc(=O)c(CC(C)O)c(C)c3cc2Cl)c1 (stereo not given) do in these assays?
TRPV1 agonist: inactive; gsp ag: inactive[15.4 µM]; TRPV1 PAM: inactive; RXFP1 antag: inactive; gsp antag: 32µM; RXFP1 agonist: inactive

What do the screens show for `CCN(C(=O)Cn1nnc2sc(-c3ccccc3)cc2c1=O)c1cccc(C)c1`?
RXFP1 antag: inactive; RXFP1 agonist: inactive
